We go through 40 compounds from PubChem BioAssay (Tox21).

Inconclusive results are not listed. Entries that show only a call come without a potency. Calls of active or inactive are those of the source. Calls come from the whole dose curve; as a rule, active = well fitted cell-killing curve with a large enough effect in the repeat runs; inconclusive = weak or mixed curves, or effect the other way; inactive = no such curve, though single readings can be large or run the other way.
Potency is the fitted concentration of half-maximal effect.

A short description of the experiment: qHTS assay for identifying genotoxic compounds that show differential cytotoxicity against isogenic chicken DT40 cell lines with known DNA damage response pathways - Rev3 mutant cell line (AID 743014). Note: nearly all actives have a fitted effect of over 55% in size. Particulars: chicken DT40 Rev3-/- viability, CellTiter-Glo, 40 h; series mostly up to 68.4 µM. The source says:
National Center for Advancing Translational Sciences [NCATS]
NIH Chemical Genomics Center [NCGC]
U.S. Environmental Protection Agency [EPA]
National Institutes of Environmental Health Sciences [NIEHS]
National Toxicology Program [NTP]
U.S. Food and Drug Administration [FDA]
DNA repair pathways play a critical role in cellular homeostasis by repairing DNA damage induced by endogenous processes and xenobiotics. Isogenic chicken DT40 cell lines deficient in different DNA repair pathways can be used to identify genotoxic compounds and aid in characterizing the nature of the DNA damage induced. Two DNA repair-deficient cell lines with disrupted genes, Rad54/Ku70 or Rev3, were used to screen the Tox21 10K compound library. Possible genotoxicity was based on the presence of a significant increase in cytotoxicity in one or more of the DNA repair-deficient cell lines compared to that observed in the parental DNA repair-proficient cell line. CellTiter Glo viability assay (Promega, Madison, WI) was used to measure cell viability in these cells after compound treatment. This assay includes the data from the Rev3 mutant cell line.
Tox21 Assay Protocol Summary:
300 DT40 mutant cells in 5 uL/well were dispensed into white, solid-bottom 1536-well plates using a Multidrop Combi (ThermoFisher Scientific, Waltham, MA) dispenser. After the assay plates were incubated at 37 C/5% CO2 for approximately 0.5 hour, 23 nL of compounds dissolved in DMSO, positive controls or DMSO only was transferred into the assay plate by a pintool work station (Kalypsys, San Diego, CA). The assay plates were incubated at 37 C/5% CO2 for 40 hours. After 5 uL per well of CellTiter-Glo reagent was added into each well of the assay plates, the plates were incubated for 30 min at room temperature and the luminescence intensity of the plates was measured using a ViewLux (PerkinElmer, Shelton, CT) plate reader.
In general terms: In qHTS, concentration-response curves come from the screen itself.
For the compound `CCCCNc1cc(C(=O)O)cc(S(N)(=O)=O)c1Oc1ccccc1`, the Potency result was “inactive”.

For the compound `CC(=O)OC(C)OC(C)=O`, the Potency was 70.7 µM (active).

As to `O=C(O)[C@@H]1CSCN1`, the Potency result was “inactive”.

Take `CC(C)(C)C1CCCCC1=O` (stereo not given): the Potency result is “inactive”.

Take `C=CCCC=C`: the Potency result was “inactive”.

Take `CCN(CC)CCNC(=O)COc1ccc(Cl)cc1`: the Potency result is “inactive”.

Regarding `Cc1nnc(SCC2=C(C(=O)O)N3C(=O)[C@@H](NC(=O)Cn4cnnn4)[C@H]3SC2)s1`, the Potency entry is “inactive”.

On to `CNCCC(Oc1ccccc1OC)c1ccccc1` (stereo not given), for which the Potency entry is “inactive”.

As to `O=C(O)c1cccc(Cl)c1Cl`, the Potency result was “inactive”.

For the compound `O=C(O)[C@@H](O)[C@H](O)[C@H](O)[C@@H](O)C(=O)O`, the Potency entry is “inactive”.

Regarding `CCN(O)CC`, the Potency result is “inactive”.

Consider `CN(C)C(=O)NC1(c2ccccc2)CCN(CCC[C@]2(c3ccc(Cl)c(Cl)c3)CCCN(C(=O)c3ccccc3)C2)CC1`, for which the Potency was 14.6 µM (active).

As for `CO[C@@]1(NC(=O)CSCC#N)C(=O)N2C(C(=O)O)=C(CSc3nnnn3C)CS[C@@H]21`, the Potency entry was “inactive”.

For `CN1CCN(C2=Nc3cc(F)ccc3Cc3ccccc32)CC1`, the Potency was 8.41 µM (active).

Regarding `CN1CCN(c2c(F)cc3c(=O)c(C(=O)O)cn4c3c2SCC4)CC1`, the Potency is 18.8 µM (active).

Turning to `COC(=O)C(C)O` (stereo not given), the Potency result is “inactive”.

For `O=C1CCCc2ccccc21`, the Potency entry was “inactive”.

Consider `CC(=O)Nc1ccc(C)c(Cl)c1`, for which the Potency entry is “inactive”.

With `C=CCc1cc(OC)c(O)c(C(=O)NCCO)c1`, the Potency entry is “inactive”.

As to `CCCCCCCCCC#N`, the Potency entry is “inactive”.

Consider `CC(C)O`, for which the Potency entry is “inactive”.

On to `CC(C)OC(C)C`, for which the Potency entry was “inactive”.

For the compound `CC1(O)CSC(C)(O)CS1` (stereo not given), the Potency is 61.1 µM (active).

In the case of `CC(C)C(=O)OC/C=C/c1ccccc1`, the Potency entry is “inactive”.

Take `COC(=O)c1ccc2cc(C(=O)OC)ccc2c1`: the Potency result is “inactive”.

In the case of `CCCCCCCCCCCCOCCOS(=O)(=O)O`, the Potency entry is “inactive”.

For `CCC(=O)c1ccc2c(c1)N(CCCN(C)C)c1ccccc1S2`, the Potency is 8.41 µM (active).

As for `O=C1C=CC(=O)O1`, the Potency entry was “inactive”.

As to `CCOc1ccc(NS(=O)(=O)c2ccc(N)cc2)nn1`, the Potency entry is “inactive”.

Turning to `OCCN(CCO)c1ccccc1`, the Potency result was “inactive”.

As to `Cc1ccsc1C(=CCCN1CCC[C@@H](C(=O)O)C1)c1sccc1C`, the Potency result is “inactive”.

As for `Cc1cc(S(=O)(=O)O)c(N)cc1Cl`, the Potency result was “inactive”.

`O=C(C(Cl)Cl)N1CCOC12CCCCC2`: the Potency is 6.86 µM (active).

On to `O=C1CCN(c2ccccc2)N1`, for which the Potency was 68.8 µM (active).

With `CN1[C@@H]2CC[C@H]1CC(OC(=O)c1c[nH]c3ccccc13)C2` (stereo not given in full), the Potency result was “inactive”.

`CCCCNc1ccc(C(=O)OCCN(CC)CC)cc1`: the Potency was 1.68 µM (active).

Consider `CCCN(CCC)C(=O)C(CCC(=O)O)NC(=O)c1ccccc1` (stereo not given), for which the Potency entry was “inactive”.

As for `CCOc1ccc(NC(N)=O)cc1`, the Potency result was “inactive”.

On to `COc1ccc(S(=O)(=O)Nc2nnc(CC(C)C)s2)cc1`, for which the Potency result is “inactive”.

Consider `CCCCCCCCc1ccc(S(=O)(=O)O)cc1`, for which the Potency entry is “inactive”.
